Glioma ERSR ind: ER stress response induction in glioma; 420,000 compounds, 0.02% hits; Potency, µM, for inactives: at the top dose activation, most hits filed as activators; U87-MG GRP78 promoter luciferase reporter, 16 h; also: series mostly up to about 76 µM; % of control where 0% means no effect; nearly all actives have a fitted effect of over 35% in size
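Stably transfected U87-MG human glioma cells carrying a GRP78-based luminescent sensor were seeded at 1000 cells/well, pin-dosed with compounds and incubated 16 h. Luciferase reagent was then added, and end-point luminescence was read after 10 min at room temperature.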
VDR inhibitor: blocks the human vitamin D receptor; P11473; VDR-SRC2-3 peptide fluorescence polarization, 2 h; Potency, µM, for the others: max response, negative = inhibition, actives largely listed as inhibitors; 400,000 compounds, 0.93% hits; AID 504847; also: % is scaled to controls: 0 for no effect and ±100 for the full control effect
Target sequence (P11473 whole entry, looked up): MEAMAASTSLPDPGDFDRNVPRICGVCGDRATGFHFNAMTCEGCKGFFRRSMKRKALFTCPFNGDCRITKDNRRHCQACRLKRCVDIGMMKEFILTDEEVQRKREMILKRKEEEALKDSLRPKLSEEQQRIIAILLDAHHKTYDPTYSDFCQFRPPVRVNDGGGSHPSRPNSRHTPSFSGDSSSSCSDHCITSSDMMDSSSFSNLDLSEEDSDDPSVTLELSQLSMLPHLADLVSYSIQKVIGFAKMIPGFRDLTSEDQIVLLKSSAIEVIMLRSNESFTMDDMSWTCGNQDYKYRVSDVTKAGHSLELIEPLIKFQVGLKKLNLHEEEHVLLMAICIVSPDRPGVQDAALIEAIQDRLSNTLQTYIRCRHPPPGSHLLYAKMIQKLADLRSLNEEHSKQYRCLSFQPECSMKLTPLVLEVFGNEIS
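Signal is fluorescence polarization, reporting how far test compounds block the interaction of VDR with the SRC2-3 coregulator peptide after a 2 h room-temperature incubation.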
G9a block: blocks human histone lysine methyltransferase G9a | G9a H3K9 monomethylation, AlphaScreen, 2 h | Potency, µM (series often up to 102 µM), inactives show at the highest dose activity, negative = inhibition, actives largely listed as inhibitors | 350,000 compounds, 8.8% hits | AID 504332; also: % is scaled to controls: 0 for no effect and ±100 for the full control effect; nearly all actives have a fitted effect of over 75% in size
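Methyltransferase reactions run at room temperature for 2 h (20 nM enzyme, 500 nM biotin-H3K9 peptide, 20 uM SAM) after a 15 min compound preincubation; product detected by AlphaScreen beads and anti-H3K9me1 antibody.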
ALOX12 inh: ALOX12 (human) lipoxygenase inhibition. 580,000 compounds, 1.1% hits. P18054. Potency, µM (series often up to 108 µM), inactives show top-dose activity change, negative = inhibition, hits mostly inhibitors. AID 1671190. purified 12hLO, xylenol orange hydroperoxide absorbance; also: % is scaled to controls: 0 for no effect and ±100 for the full control effect
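Purified human 12hLO at 150 nM in 25 mM Hepes, 0.01% Triton X-100, pH 7.0, preincubated 15 min at room temperature with compound. Reaction started with 40 uM arachidonic acid, 30 min at room temperature. Hydroperoxide measured by Fe-xylenol orange, 573/405 nm absorbance ratio.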
Sfp PPTase inh: inhibitors of Bacillus subtilis Sfp phosphopantetheinyl transferase; Q9F4F7; Biochemical Sfp PPTase activity, qHTS; Potency, µM, for inactives: largest response in the series, negative = inhibition, usual class: inhibitors; 310,000 compounds, 3.5% hits; AID 1490;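 also: the enzyme is Sfp with the accession as filed and its product quenches rhodamine fluorescence; 0% = enzyme reaction without inhibitor and -100% = no enzyme wells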
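Step 1, compound plus 15 nM Sfp-PPTase, 15 min, room temperature. Step 2, add rhodamine-CoA (5 uM) and BHQ-2-YbbR (12.5 uM). Step 3, read 525/598 nm fluorescence at 0 and 30 min.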
Active calls of the source: *; ? = inconclusive; nt = not tested or not shown; [ ] = remark or other dose. Many of the other results were omitted from the sample, so hits are more common in it than they were. Calls follow the shape of the dose curve; as a rule, active = well fitted curve in the direction sought with a large enough effect; inconclusive = small, poorly fitted or top-dose-only effect, or another doubt; inactive = no such curve, though single readings can be large; an effect the other way counts as inactive or inconclusive. Potency is read from the fitted curve at half-maximal effect.

SMILES	Glioma ERSR ind	VDR inhibitor	G9a block	ALOX12 inh	Sfp PPTase inh
CCN(CC)c1ccc(NC(=O)COC(=O)C2CCN(c3ccc(C(F)(F)F)cn3)CC2)cc1	-3.9%	-16.2%	1.58µM*	?	nt
C[N+](CCOCc1ccccc1)(CCOCc1ccccc1)CCOCc1ccccc1	nt	nt	nt	17.8µM*	nt
Cc1ccc(SC(C)C(=O)Nc2ccc(C)cc2C)cc1 (configuration not stated)	nt	nt	nt	-25.1%	nt
O=C(CNCc1ccncc1)Nc1cc(S(=O)(=O)N2CCCCC2)ccc1Cl	-3.2%	-0.8%	12.6µM*	0.3%	44.7µM*
Cc1cc(C(=O)NNC(=S)Nc2ccccc2)nn1C	-1.1%	8.6%	31.6µM*	-5.1%	13.7%
COc1ccc(OCC(=O)NNC(=S)NC(=O)C2CCCCC2)cc1	nt	nt	12.6µM*	?	10.9%
C/C(=N\Nc1nccnc1Cl)c1ccc([N+](=O)[O-])cc1	5.0%	-13.1%	17.8%[59 µM]	462.9%	79.4µM*
O=C1N=c2ccc(Br)cc2=C1c1sc(=S)n(NS(=O)(=O)c2ccccc2)c1O	-4.8%	?	15.8µM*	35.5µM*	?
CN(C)c1ccc(C(CNC(=O)COc2ccc(Cl)cc2)N2CCCC2)cc1 (configuration not stated)	-1.4%	-4.2%	50.1µM*	-13.4%	-13.1%
Cc1c(N2CCCC2)cc2c(c1N)C(C)(C)CC2(C)C	-10.7%	-11.8%	35.5µM*	0.3%	12.0%
CNc1ccc(Br)cc(C(=O)/C=C/c2ccc(OC)cc2OC)c1=O	7.6%	?	7.94µM*	?	?
CCOC(=O)C1=C(C)N=C2SC=C(CC(=O)N3CCCC3)N2C1c1cc(C)ccc1C (configuration not stated)	nt	nt	nt	33.8%	nt
COc1cccc(C(=O)NNC(=O)C(=O)N2CCCCC2)c1	-2.8%	1.7%	50.1µM*	-7.5%	10.5%
CCCc1ccc(OC)cc1	nt	nt	nt	5.3%[176 µM]	nt
COc1ccc(C(=O)c2ccccc2)cc1	2.6%	11.5%	33.2%	6.9%	-0.5%
Cn1c(CBr)c(C(=O)c2ccc([N+](=O)[O-])cc2)c(=O)n(C)c1=O	-3.0%	-11.2%	28.2µM*	?	?
COc1ccc(/C=C(\C#N)C(=O)NCc2ccccc2)cc1O	11.2%	-13.7%	23.6%	-12.7%	13.3%
CCCc1nnc(SCC(=O)Nc2ccccc2Cl)n1-n1cccc1	nt	nt	nt	74.1%	nt
CC1CCN(S(=O)(=O)c2ccc(S(=O)(=O)N3CCN4CCCC4C3)cc2)CC1 (configuration not stated)	nt	nt	0.5%	nt	16.7%
CSc1nc2c(c(=O)[nH]c(=O)n2C)n1Cc1ccc(Cl)cc1	-3.1%	89.1µM*	25.0%[0.501 µM]	?	20µM*
COC1=C(Nc2ccc(O)cc2)C(=O)c2ccccc2C1=O	1.4%	25.1µM*	28.2µM*	?	?
Cc1nnc(NC(=O)CSc2nnc(Cc3cccn3C)n2C)s1	-3.7%	0.1%	?	2.1%[57.4 µM]	19.0%
CC(C)c1cc(=O)oc2cc(OCC(=O)NCCc3ccc(F)cc3)ccc12	nt	nt	nt	25.2%	nt
O=C(c1cc(-c2ccc(F)cc2)nc2ccccc12)N1CCC1	3.4%	-3.4%	nt	-14.8%	nt
O=S(=O)(c1ccccc1)N1CCN(Cc2cc3c(cc2Br)OCCO3)CC1	-4.6%	-1.1%	-13.3%[2.33 µM]	?	nt
SMILES	Glioma ERSR ind	VDR inhibitor	G9a block	ALOX12 inh	Sfp PPTase inh
O=[N+]([O-])c1ccc(Cl)c2cccnc12	-0.9%	6.1%	10.7%	-25.1%	-3.9%
Cc1ccc(Nc2nc(NCc3ccco3)nc3c2cnn3-c2ccccc2)cc1C	nt	nt	nt	-21.0%	nt
CCCNC(=O)COc1cccc(-c2nc(-c3ccc(C)cc3)no2)c1	nt	nt	nt	4.9%	nt
Nc1cccc2c(O)cccc12	-2.2%	-3.5%	nt	16.1%	nt
COc1ccc(CNC(=O)CCc2ncc(-c3ccc(C)cc3)o2)cc1	nt	nt	nt	77.5%	nt
N#CC1(C(=O)Nc2cccc(Cl)c2)CCCC1	nt	nt	nt	3.9%	nt
COCCn1c(SCc2nc(-c3ccc(Br)cc3)no2)nc2ccsc2c1=O	nt	nt	nt	4.1%	nt
NS(=O)(=O)c1cccc(NC(=O)c2cn(Cc3ccccc3)nc2-c2ccccc2)c1	nt	nt	nt	-2.9%	nt
CC1CCCC(NC(=O)C2N(CCCN3CCCC3)C(=O)C3C(C(=O)Nc4ccc(Cl)cc4)C4C=CC32O4)C1C (configuration not stated)	-1.7%	-5.7%	-0.9%[12.7 µM]	14.7%	7.2%
Cc1ccc(NC(=O)C2C3C=CC4(O3)C2C(=O)N(CCN2CCOCC2)C4C(=O)NC2CCCCC2)cc1C (configuration not stated)	-2.8%	-20.2%	?	5.5%	16.7%
